Inconclusive results are not listed. Active and inactive are the calls of the source. Unless noted, calls come from the whole dose curve; as a rule, active = well fitted curve in the direction sought with a large enough effect; inconclusive = small, poorly fitted or top-dose-only effect, or another doubt; inactive = no such curve, though single readings can be large; an effect the other way counts as inactive or inconclusive.
Legend:
[1] = molecular target: Lysosomal acid glucosylceramidase (Homo sapiens) (UniProt P04062); assay: Glucocerebrosidase-p2 (AID 348; in the data active = potency below about 10 µM; note: potency is the fitted concentration of half-maximal effect); conditions: purified GBA, blue fluorogenic substrate, 40 min
Method in brief: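 Normal human glucocerebrosidase (0.2 nM) with blue fluorogenic substrate (80 uM final) in citrate/phosphate pH 5.9 with 10mM sodium taurocholate, 0.01% tween-20; 40 min RT, NaOH/glycine stop; fluorescence Ex 365/Em 440; AC50 from a titration from 0.6 nM upwards.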

[2] = molecular target: Cytochrome P450 1A2 (Homo sapiens) (UniProt P05177); assay: p450-cyp1a2 (AID 410; calls by dose curve; note: potency is the fitted concentration of half-maximal effect;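 for activity change, negative = inhibition: -100% = full effect of reference inhibitor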); conditions: recombinant CYP1A2, luciferin-ME demethylation, luminescence; series mostly up to 57 µM
Method in brief: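 O-Demethylation of luciferin 6' methyl ether by human CYP1A2 is monitored as luciferase luminescence. Substrate sits at Km (100uM); enzyme is 20nM. Values are scaled to 57 uM furafylline as maximal inhibition.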

[3] = NFAT Signaling Pathway (AID 444; active = well fitted curve in either direction with a large enough effect, not every such curve was filed as active;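 note: carbachol stimulus at about its EC50 of 1 µM final; % is set by controls: 0 for no effect and ±100 for the full control effect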); conditions: Jurkat NFAT-bla M1, carbachol, beta-lactamase ratio, 5 h; at 7.69 µM (top of the series) unless noted
Method in brief: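 Read-out: CCF4 FRET ratio (460 nm/530 nm) after 1 h RT dye loading, used for %activity and AC50 from titration series. Cells: Jurkat NFAT-β-lactamase/M1 line, treated with compound plus 1 uM carbachol for 5 h, 37 °C.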

[4] = molecular target: Glucocorticoid receptor (Homo sapiens) (UniProt P04150); assay: GR-GFP Redistribution (AID 450;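 active = compounds whose dose series gives a full or clear partial fitted curve of increased nuclear translocation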; note: potency is the fitted concentration of half-maximal effect); conditions: U2OS GR-GFP nuclear translocation, laser cytometry, 2 h
[5] = molecular target: Glucocorticoid receptor (Homo sapiens) (UniProt P04150); assay: GR-EFC Redistribution (AID 451; calls by dose curve; note: potency is the fitted concentration of half-maximal effect); conditions: CHO-K1 GR-EFC translocation, beta-gal luminescence, 2 h
Method in brief: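 Translocation of GR-ED fusion to nuclear EA restores b-gal, read by luminescence after 1 h room-temperature detection. Engineered CHO-K1 biosensor cells, 1,000/well, exposed 2 h at 37 C to titrations up to 46 uM final.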

[6] = molecular target: Mitogen-activated protein kinase 10 (Mus musculus) (UniProt Q61831); assay: JNK3 AlphaScreen Assay (AID 530; active = well fitted curve in either direction with a large enough effect, not every such curve was filed as active;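 note: kinase came from lysate of stimulated human HepG2 cells; signal reports phosphorylation of biotinylated GST-cJun 1-79 at Ser73 with 10 µM ATP; % is set by controls: 0 for no effect and ±100 for the full control effect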); conditions: JNK3 lysate, c-Jun phosphorylation; series mostly up to 57.1 µM
Method in brief: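 qHTS titrations with 15 min compound pre-incubation before adding ATP (10 uM final). Read-out: AlphaScreen of Ser73-phosphorylated biotin-GST-cJun using HepG2 lysate JNK3 activated by IL-1β and TNFα.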

[7] = molecular target: Cytochrome P450 3A4 (Homo sapiens) (UniProt P08684); assay: qHTS Assay for Inhibitors and Substrates of Cytochrome P450 3A4 (AID 884); conditions: recombinant CYP3A4, Luciferin-PPXE luminescence; series mostly up to 57.1 µM; note: nearly all actives have a fitted effect of over 50% in size; note: potency is the fitted concentration of half-maximal effect
Method in brief: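 Luminescent readout of luciferin produced by CYP3A4 (20 nM) dealkylation of Luciferin-PPXE, 25 uM (its KM). NADPH-driven reaction ran 60 min at RT after 10 min compound preincubation; data scaled to 57 uM ketoconazole as 100% inhibition.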

[8] = molecular target: Cytochrome P450 3A4 (Homo sapiens) (UniProt P08684); assay: qHTS Assay for Activators of Cytochrome P450 3A4 (AID 885); conditions: recombinant CYP3A4, Luciferin-PPXE luminescence, 60 min; series mostly up to 57.1 µM; note: nearly all actives have a fitted effect of over 65% in size
Method in brief: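 Activators are scored by enhanced luminescence from CYP3A4 conversion of luciferin-PPXE (25uM, equal to KM) to luciferin, after 60 min at RT with an NADPH-regenerating system.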

[9] = qHTS Assay for Lipid Storage Modulators (AID 1519; calls by dose curve); conditions: Drosophila S3 cells, BODIPY lipid droplet/cell ratio, laser cytometry, cells loaded with oleic acid; for activity change, negative = inhibition: at 57.5 µM (top of the series)
Method in brief: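 Cells seeded at 5,000 per well were treated with compounds over a concentration series and loaded with oleic acid (400 uM, as added). Lipid droplet fluorescence (488 nm excitation, 500-530 nm channel) was read by laser-scanning cytometry and normalized to 20 uM Triacsin C.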

[10] = molecular target: Dual specificity protein kinase CLK4 (Homo sapiens) (UniProt Q9HAZ1); assay: qHTS Assay for Inhibitors of CDC-like Kinase 4 (Kinase-Glo Assay) (AID 1770); conditions: recombinant Clk4, Kinase-Glo ATP depletion luminescence; series mostly up to 66.7 µM; note: nearly all actives have a fitted effect of over 65% in size; note: potency is the fitted concentration of half-maximal effect
Method in brief: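 Clk4 25 nM, RS peptide 100 uM, ATP 1 uM, pH 7.5 Tris, 10 mM MgCl2, 2.5 mM DTT; 4.5 h RT; ATP depletion read by Kinase-Glo luminescence.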

[11] = molecular target: Dual specificity protein kinase CLK4 (Homo sapiens) (UniProt Q9HAZ1); assay: qHTS Assay for Inhibitors of CDC-like Kinase 4 (ADP-Glo Assay) (AID 1771); conditions: recombinant CLK4, ADP-Glo luminescence; series mostly up to 80 µM; note: nearly all actives have a fitted effect of over 70% in size; note: potency is the fitted concentration of half-maximal effect
Method in brief: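 Compounds are pin-transferred onto substrate mix (100 uM RS peptide, 1 uM ATP), then 25 nM Clk4 is added. After 1 hr at room temperature, ADP-Glo reagent runs 45 min, detection reagent 30 min, then luminescence is read.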

[12] = molecular target: Ubiquitin carboxyl-terminal hydrolase 1 (Homo sapiens) (UniProt O94782); assay: Inhibitors of USP1/UAF1: Pilot qHTS (AID 504865); conditions: purified USP1/UAF1, Ub-rhodamine cleavage fluorescence; series mostly up to 54.9 µM;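 note: rhodamine fluorescence freed from ubiquitin-rhodamine substrate followed over time; top concentration of the series differs between compounds; % is set by controls: 0 for no effect and ±100 for the full control effect; nearly all actives have a fitted effect of over 35% in size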
Method in brief: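 Enzyme-free wells gave the negative control, while test wells held 1nM USP1/UAF1 preincubated with compound for 15 min at room temperature. Ub-Rho at 150nM final started the reaction, and fluorescence at 480/540 nm was recorded kinetically.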

[13] = Counterscreen qHTS for small molecule stabilizers of the endoplasmic reticulum resident proteome: GLuc-NoTag assay (AID 1508627); conditions: Gaussia luciferase NoTag secretion counterscreen, luminescence, thapsigargin 100 nM for final 4 h; series mostly up to 76.4 µM;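 note: 0% = thapsigargin alone and -100% = DMSO vehicle control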
Method in brief: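 Counterscreen line: SH-SY5Y-GLuc-NoTag cells, treated with compound 19 hr before a 4 hr, 100 nM thapsigargin calcium depletion. Secreted Gaussia luciferase in the medium was measured by luminescence after coelenterazine was added (0.07x final), with cells unlysed.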

[14] = AP1 Signaling Pathway (AID 357; active = well fitted curve in either direction with a large enough effect, not every such curve was filed as active;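 note: ME-180 reporter cells stimulated with EGF at its EC50 level; % is set by controls: 0 for no effect and ±100 for the full control effect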); conditions: ME-180 AP-1-bla reporter, EGF-induced, beta-lactamase ratio, 5 h; at 7.69 µM (top of the series) unless noted
Method in brief: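 Modulation of EGF-driven AP-1 transcription was assessed with a beta-lactamase reporter in ME-180 cells. Compound and EC50 EGF were co-incubated 5 hours at 37 °C before 2.5-hour CCF4 loading at room temperature and dual-emission reading.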

[15] = molecular target: 3',5'-cyclic-AMP phosphodiesterase 4B (Homo sapiens) (UniProt Q07343); assay: qHTS Assay for Inhibitors of PDE-IV (AID 607; active = well fitted activation curve with a large enough effect in the main read-out, with a control signal flat, not every such curve was filed as active; note: % of control where 0% means no effect); conditions: HEK293 ACTOne CNG channel cells, membrane potential fluorescence; series mostly up to 22.9 µM
Method in brief: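 The readout is membrane depolarisation from a cAMP-sensing CNG channel, detected with a potential dye at ex 535/em 590. Cells were HEK293-derived (endogenous PDE-IV) at 1000 cells/well, titrated up to 22.9 uM final.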

[16] = qHTS Assay for Identification of Small Molecule Agonists for Hypoxia Response Element Signaling Pathway (AID 914; active = well fitted activation curve with a large enough effect in the signal ratio, with a control signal flat, not every such curve was filed as active; the % refers to the signal ratio; note: potency is the fitted concentration of half-maximal effect; for activation: % of control where 0% means no effect); conditions: ME-180 HRE-bla reporter, beta-lactamase ratio, CoCl2, 17 h; activation: stronger effect = higher value
Method in brief: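 Read-out: CCF4 FRET ratio of 460nm to 530nm emission (excitation 405nm) after 2.5 hours at room temperature, taken from HRE-bla ME-180 cells that had been exposed to compound and EC50 CoCl2 for 17 hours.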

[17] = molecular target: Dual specificity protein kinase CLK4 (Homo sapiens) (UniProt Q9HAZ1); assay: qHTS Assay for Inhibitors of CDC-like Kinase 4 (ADP-FP Assay) (AID 1795); conditions: Transcreener ADP fluorescence polarization; series mostly up to 50 µM;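 note: recombinant human CLK4 phosphorylating RS repeat peptide at 1 µM ATP; % is set by controls: 0 for no effect and ±100 for the full control effect; nearly all actives have a fitted effect of over 60% in size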
Method in brief: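 Kinase activity was followed as ADP output, converted from fluorescence polarization with a calibration curve. Reactions ran one hour at low ATP (1 uM) with RS peptide substrate.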

[18] = Stat Signaling Pathway (AID 446; active = well fitted curve in either direction with a large enough effect, not every such curve was filed as active;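 note: ME-180 cervical cancer cells given 40 pM IL-6 alongside compound; SIE-controlled beta-lactamase reporter measured as 460/530 nm FRET emission ratio; % is set by controls: 0 for no effect and ±100 for the full control effect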); conditions: ME-180 (cervical carcinoma) SIE beta-lactamase reporter, IL-6 stimulated, 5 h; at 7.69 µM (top of the series) unless noted
Method in brief: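 Emission at 460 and 530 nm (excitation 405 nm) reports SIE-controlled beta-lactamase in ME-180 cells. Cells received compound with 40 pM IL-6 for 5 hrs at 37 C; data scaled between 300 pM IL-6 and 125 nM JAK-inhibitor controls.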

[19] = Confirmatory qHTS for small molecule stabilizers of the endoplasmic reticulum resident proteome: Secreted ER Calcium Modulated Protein (SERCaMP) assay (AID 1508628); conditions: SERCaMP secreted luciferase ER calcium/proteostasis reporter; series mostly up to 76.3 µM; note: nearly all actives have a fitted effect of over 40% in size; note: potency is the fitted concentration of half-maximal effect
Method in brief: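 Reporter secretion upon ER calcium depletion (100 nM thapsigargin, 4 h, 37C) is measured as medium luminescence with coelenterazine, after 16 h compound pretreatment of SH-SY5Y-GLuc-SERCaMP cells; primary at three concentrations up to 38.3 uM, follow-up at 11 (up to 76.6 uM).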

[20] = measured here: cell count channel max response
[21] = measured here: lipid channel max response

Chain of Dual specificity protein kinase CLK4 (Homo sapiens) (Q9HAZ1 whole entry, looked up): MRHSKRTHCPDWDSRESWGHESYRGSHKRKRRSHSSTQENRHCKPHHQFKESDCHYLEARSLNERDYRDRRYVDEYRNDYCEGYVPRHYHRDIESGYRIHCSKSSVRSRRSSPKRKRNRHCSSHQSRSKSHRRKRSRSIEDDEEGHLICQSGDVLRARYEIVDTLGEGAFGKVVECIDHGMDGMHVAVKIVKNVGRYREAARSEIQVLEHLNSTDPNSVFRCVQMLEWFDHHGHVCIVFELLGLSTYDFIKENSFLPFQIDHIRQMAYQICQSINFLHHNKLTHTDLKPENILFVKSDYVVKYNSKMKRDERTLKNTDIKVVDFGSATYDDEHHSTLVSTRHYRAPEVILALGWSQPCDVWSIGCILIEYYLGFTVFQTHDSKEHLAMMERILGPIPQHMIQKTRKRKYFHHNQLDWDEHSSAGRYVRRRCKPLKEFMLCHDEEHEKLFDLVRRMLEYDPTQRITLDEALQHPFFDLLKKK
Chain of Cytochrome P450 3A4 (Homo sapiens) (P08684 whole entry, looked up): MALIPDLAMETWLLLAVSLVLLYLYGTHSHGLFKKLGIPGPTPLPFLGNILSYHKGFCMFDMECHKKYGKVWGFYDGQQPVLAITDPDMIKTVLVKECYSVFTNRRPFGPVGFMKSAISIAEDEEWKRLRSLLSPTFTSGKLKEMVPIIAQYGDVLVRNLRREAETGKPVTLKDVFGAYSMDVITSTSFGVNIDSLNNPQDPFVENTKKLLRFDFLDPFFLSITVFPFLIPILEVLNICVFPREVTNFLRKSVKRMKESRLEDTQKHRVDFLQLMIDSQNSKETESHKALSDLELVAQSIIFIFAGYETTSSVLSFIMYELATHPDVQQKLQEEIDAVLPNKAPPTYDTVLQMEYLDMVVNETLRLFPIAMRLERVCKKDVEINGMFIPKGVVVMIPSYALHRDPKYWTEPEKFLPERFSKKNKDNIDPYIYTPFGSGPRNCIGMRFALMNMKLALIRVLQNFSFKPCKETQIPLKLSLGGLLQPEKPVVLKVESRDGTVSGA
Chain of Cytochrome P450 1A2 (Homo sapiens) (P05177 whole entry, looked up): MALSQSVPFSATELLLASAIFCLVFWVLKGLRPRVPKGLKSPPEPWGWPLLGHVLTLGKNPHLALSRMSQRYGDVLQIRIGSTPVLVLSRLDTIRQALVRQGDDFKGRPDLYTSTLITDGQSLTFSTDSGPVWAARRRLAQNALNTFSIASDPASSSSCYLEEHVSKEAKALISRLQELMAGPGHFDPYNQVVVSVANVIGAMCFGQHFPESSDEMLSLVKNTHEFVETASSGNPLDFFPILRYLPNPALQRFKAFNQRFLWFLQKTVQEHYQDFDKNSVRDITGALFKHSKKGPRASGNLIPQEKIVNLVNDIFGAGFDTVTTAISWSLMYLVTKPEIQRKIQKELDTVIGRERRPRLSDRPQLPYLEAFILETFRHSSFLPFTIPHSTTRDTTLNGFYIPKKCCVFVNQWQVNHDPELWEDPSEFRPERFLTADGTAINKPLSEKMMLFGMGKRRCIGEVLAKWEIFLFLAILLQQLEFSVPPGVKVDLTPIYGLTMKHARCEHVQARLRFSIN
Chain of Lysosomal acid glucosylceramidase (Homo sapiens) (P04062 whole entry, looked up): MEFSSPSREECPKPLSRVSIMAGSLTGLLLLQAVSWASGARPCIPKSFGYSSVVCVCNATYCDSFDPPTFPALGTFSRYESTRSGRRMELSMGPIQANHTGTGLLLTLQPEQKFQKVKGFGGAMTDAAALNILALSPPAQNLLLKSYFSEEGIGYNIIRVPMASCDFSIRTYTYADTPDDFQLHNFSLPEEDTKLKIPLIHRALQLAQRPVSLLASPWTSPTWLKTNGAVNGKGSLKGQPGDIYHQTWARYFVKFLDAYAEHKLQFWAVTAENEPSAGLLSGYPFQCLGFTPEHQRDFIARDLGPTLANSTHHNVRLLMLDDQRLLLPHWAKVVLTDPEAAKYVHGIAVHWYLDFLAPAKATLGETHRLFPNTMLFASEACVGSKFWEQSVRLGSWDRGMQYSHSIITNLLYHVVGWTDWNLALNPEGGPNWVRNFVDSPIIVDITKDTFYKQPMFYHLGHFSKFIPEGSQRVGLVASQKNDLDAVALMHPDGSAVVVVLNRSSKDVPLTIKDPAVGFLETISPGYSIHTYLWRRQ
Chain of 3',5'-cyclic-AMP phosphodiesterase 4B (Homo sapiens) (Q07343 whole entry, looked up): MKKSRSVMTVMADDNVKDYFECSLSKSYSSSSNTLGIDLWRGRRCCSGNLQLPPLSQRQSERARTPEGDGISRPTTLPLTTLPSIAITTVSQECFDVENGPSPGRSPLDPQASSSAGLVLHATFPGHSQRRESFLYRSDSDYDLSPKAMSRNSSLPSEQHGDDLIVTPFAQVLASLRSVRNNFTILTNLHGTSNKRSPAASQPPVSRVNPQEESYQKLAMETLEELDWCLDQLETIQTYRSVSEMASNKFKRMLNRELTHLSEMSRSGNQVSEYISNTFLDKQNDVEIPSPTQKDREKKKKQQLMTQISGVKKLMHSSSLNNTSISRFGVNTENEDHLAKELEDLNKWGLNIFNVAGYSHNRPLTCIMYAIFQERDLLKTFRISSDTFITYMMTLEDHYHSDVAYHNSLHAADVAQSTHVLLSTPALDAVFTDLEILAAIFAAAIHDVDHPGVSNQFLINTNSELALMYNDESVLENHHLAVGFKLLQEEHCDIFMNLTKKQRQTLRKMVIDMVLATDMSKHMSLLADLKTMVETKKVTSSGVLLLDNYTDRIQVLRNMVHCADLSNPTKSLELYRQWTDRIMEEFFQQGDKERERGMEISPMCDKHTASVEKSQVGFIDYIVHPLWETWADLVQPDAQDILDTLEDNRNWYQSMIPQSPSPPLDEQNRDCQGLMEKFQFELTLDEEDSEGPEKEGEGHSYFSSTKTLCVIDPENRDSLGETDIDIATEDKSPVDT
Chain of Glucocorticoid receptor (Homo sapiens) (P04150 whole entry, looked up, the tested form may be a part): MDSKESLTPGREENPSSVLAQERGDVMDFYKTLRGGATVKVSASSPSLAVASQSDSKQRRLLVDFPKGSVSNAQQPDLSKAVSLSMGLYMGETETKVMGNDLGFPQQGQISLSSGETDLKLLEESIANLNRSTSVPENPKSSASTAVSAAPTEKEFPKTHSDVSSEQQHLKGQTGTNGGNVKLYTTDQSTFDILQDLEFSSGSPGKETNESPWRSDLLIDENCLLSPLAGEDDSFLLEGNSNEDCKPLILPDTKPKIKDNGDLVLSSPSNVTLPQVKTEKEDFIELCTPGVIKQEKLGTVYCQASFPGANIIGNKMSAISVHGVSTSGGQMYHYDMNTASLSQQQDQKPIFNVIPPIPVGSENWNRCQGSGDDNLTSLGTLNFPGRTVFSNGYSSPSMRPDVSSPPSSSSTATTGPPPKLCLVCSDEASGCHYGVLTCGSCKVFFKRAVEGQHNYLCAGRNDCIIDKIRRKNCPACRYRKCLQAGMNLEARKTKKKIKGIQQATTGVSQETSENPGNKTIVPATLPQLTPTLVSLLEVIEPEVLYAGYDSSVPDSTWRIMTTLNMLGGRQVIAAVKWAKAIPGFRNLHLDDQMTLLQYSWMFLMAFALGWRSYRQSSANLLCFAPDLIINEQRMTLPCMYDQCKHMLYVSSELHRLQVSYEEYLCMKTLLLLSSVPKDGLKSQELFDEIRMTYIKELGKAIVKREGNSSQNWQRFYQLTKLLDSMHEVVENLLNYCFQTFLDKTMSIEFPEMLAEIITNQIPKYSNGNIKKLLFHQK
Chain of Ubiquitin carboxyl-terminal hydrolase 1 (Homo sapiens) (O94782 whole entry, looked up): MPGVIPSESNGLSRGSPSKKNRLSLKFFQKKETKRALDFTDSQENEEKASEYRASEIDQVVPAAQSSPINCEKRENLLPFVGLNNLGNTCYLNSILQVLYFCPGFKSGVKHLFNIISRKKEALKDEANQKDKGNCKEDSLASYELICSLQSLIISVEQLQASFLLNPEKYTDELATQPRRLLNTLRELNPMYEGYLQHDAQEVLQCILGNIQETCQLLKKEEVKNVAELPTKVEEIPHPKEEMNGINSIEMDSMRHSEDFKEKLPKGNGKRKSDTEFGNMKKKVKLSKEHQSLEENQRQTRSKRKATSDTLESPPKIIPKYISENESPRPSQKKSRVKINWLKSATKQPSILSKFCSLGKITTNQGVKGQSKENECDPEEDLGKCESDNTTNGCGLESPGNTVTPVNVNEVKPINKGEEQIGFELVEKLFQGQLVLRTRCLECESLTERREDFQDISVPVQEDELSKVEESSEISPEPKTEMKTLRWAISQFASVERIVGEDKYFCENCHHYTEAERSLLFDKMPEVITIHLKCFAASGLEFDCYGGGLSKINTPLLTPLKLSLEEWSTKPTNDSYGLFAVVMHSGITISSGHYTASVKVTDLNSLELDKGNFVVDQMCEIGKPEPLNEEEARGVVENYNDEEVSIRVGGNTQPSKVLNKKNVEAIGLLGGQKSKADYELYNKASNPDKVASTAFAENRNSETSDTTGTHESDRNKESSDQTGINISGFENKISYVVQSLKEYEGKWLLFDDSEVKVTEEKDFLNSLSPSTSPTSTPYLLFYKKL

CN1CCN(c2ncnc3ccc(-c4ccccc4Cl)cc23)CC1
active: Potency [2] 1.58 µM | Potency [7] 5.01 µM | Potency [10] 25.1 µM | Potency [11] 28.2 µM
10.9%: max response [9, 20]
inactive: Potency [1] > 11.4 µM | activity change, negative = inhibition [3] -23.1% | Potency [4] > 46 µM | Potency [5] > 46 µM | outcome [6] | Potency [8] | activity change, negative = inhibition [9] -1.72% | Potency [12] | Potency [13]
-1.45%: max response [9, 21]

COCCn1c(=O)c(-c2cn(C)c3ccccc23)nc2cnc(N3CCNCC3)nc21
active: Potency [2] 12.6 µM | Potency [16] 3.16 µM
inactive: Potency [1] > 11.4 µM | activity change, negative = inhibition [14] 16% | activity change, negative = inhibition [3] 18.5% | Potency [4] > 9.22 µM | Potency [5] > 46 µM | outcome [6] | Potency [15] | Potency [8] | Potency [10] | Potency [11] | Potency [17] | Potency [12] | Potency [13]

CCNc1ncc2nc(CCc3ccccc3)c(=O)n(-c3ccccc3)c2n1
inactive: Potency [1] > 11.4 µM | activity change, negative = inhibition [14] -30.4% | activity change, negative = inhibition [3] -2.92% | activity, negative = inhibition [18] 16.3% | Potency [4] > 9.22 µM | Potency [5] > 46 µM | outcome [6] | Potency [8]
active: Potency [2] 1.26 µM | Potency [7] 5.01 µM | Potency [19] 35.5 µM

COc1cccc(CN2CCN(C(=O)c3ccc(-c4ccccc4)cc3)CC2)c1
inactive: Potency [19]

Cn1cc(-c2nc3cncnc3n(-c3ccccc3)c2=O)c2ccccc21
inactive: Potency [1] > 11.4 µM | activity change, negative = inhibition [14] -24% | activity change, negative = inhibition [3] 11.2% | activity, negative = inhibition [18] -2.15% | Potency [4] > 9.22 µM | Potency [5] > 46 µM | Potency [8] | Potency [10] | Potency [11] | Potency [17] | Potency [12] | Potency [13]
active: Potency [2] 1.58 µM

Cc1nc2cnc(N3CCN(C)CC3)nc2n(Cc2ccc(F)cc2)c1=O
inactive: Potency [1] > 11.4 µM | activity change, negative = inhibition [14] 1.11% | Potency [2] | activity change, negative = inhibition [3] -12.3% | activity, negative = inhibition [18] -4.86% | Potency [4] > 9.22 µM | Potency [5] > 46 µM | outcome [6] | Potency [15] | Potency [8] | activity change, negative = inhibition [9] 3.55% | Potency [10] | Potency [11] | Potency [17] | Potency [12] | Potency [19]
1.24%: max response [9, 21]
-0.123%: max response [9, 20]

CN1CCN(c2ncc3nc(CCc4ccccc4)c(=O)n(Cc4ccc(F)cc4)c3n2)CC1
inactive: Potency [1] > 11.4 µM | activity change, negative = inhibition [14] 4.85% | Potency [2] | activity change, negative = inhibition [3] -12.2% | activity, negative = inhibition [18] -1.54% | Potency [4] > 9.22 µM | Potency [5] > 46 µM | outcome [6] | Potency [8] | activation [16] -6.17% | Potency [13]
active: Potency [7] 5.01 µM | Potency [19] 25.1 µM

COc1ccc(-n2c(=O)c(-c3ccccc3)nc3cnc(N4CCN(C)CC4)nc32)cc1
22%: max response [9, 20]
inactive: Potency [1] > 11.4 µM | activity change, negative = inhibition [14] 14.5% | activity change, negative = inhibition [3] 5.17% | activity, negative = inhibition [18] 12.2% | Potency [4] > 9.22 µM | Potency [5] > 46 µM | outcome [6] | Potency [15] | Potency [7] | activity change, negative = inhibition [9] 0.696% | Potency [10] | Potency [11] | Potency [17] | Potency [12]
20%: max response [9, 21]
active: Potency [2] 20 µM | Potency [19] 25.1 µM

Cc1nc2cnc(N3CCN(C)CC3)nc2n(Cc2cccs2)c1=O
active: Potency [2] 12.6 µM | Potency [19] 39.8 µM
inactive: Potency [1] > 11.4 µM | activity change, negative = inhibition [14] 6.23% | activity change, negative = inhibition [3] -2.27% | activity, negative = inhibition [18] -2.61% | Potency [4] > 9.22 µM | Potency [5] > 46 µM | outcome [6] | Potency [15] | Potency [8] | Potency [13]

COCCn1c(=O)c(-c2cc(F)cc(F)c2)nc2cnc(N3CCNCC3)nc21
inactive: Potency [1] > 11.4 µM | Potency [4] > 9.22 µM | Potency [5] > 46 µM | outcome [6] | Potency [15] | Potency [8] | Potency [13]
active: Potency [2] 6.31 µM

COc1ccc(Oc2ncc3nc(-c4cccs4)c(=O)n(CCC#N)c3n2)cc1
inactive: Potency [1] > 11.4 µM | activity change, negative = inhibition [14] -1.5% | activity change, negative = inhibition [3] -5.68% | activity, negative = inhibition [18] -11.5% | Potency [4] > 9.22 µM | Potency [5] > 46 µM | outcome [6] | Potency [15] | activity change, negative = inhibition [9] 2.6% | Potency [10] | Potency [11] | Potency [17] | Potency [12] | Potency [13]
10.8%: max response [9, 20] | max response [9, 21]

Reference: PubChem BioAssay (NCATS)
